According to PubChem BioAssay (NCI):
This is part of a sample that, as a whole, favours compounds with a hit. Of some 79,000 tested, about 15% had one in any assay. Values without a mark were called inactive. Activity calls are given as the source filed them. Cut-off read from the data, not from the text of the source: active = growth inhibition above about 70%; inactive = the rest.

Assay: NCI Yeast Anticancer Drug Screen. Data for the mec2-1 strain (AID 157)
Conditions: S. cerevisiae mec2-1 strain, active compounds read high
Protocol: Growth inhibition of yeast strains with defined genetic alterations is measured as a screen for potential anti-cancer activity. Selected strains with alterations in DNA damage repair or cell cycle control were exposed to compounds and growth inhibition was measured relative to vehicle treated controls. The strain used in this assay is mec2-1

[1] = at 5.0 µM (retest, dose inferred, filed as 0.5)
[2] = at 50.0 µM (retest, dose inferred, filed as 5.0)

Row | Structure (SMILES) | growth inhibition (at 1.2 µM) [%] | growth inhibition (at 3.7 µM) [%] | growth inhibition [1] [%] | growth inhibition (at 11.0 µM) [%] | growth inhibition (at 33.0 µM) [%] | growth inhibition [2] | growth inhibition (at 50.0 µM) | growth inhibition (at 100.0 µM) [%]
1 | CCOC(=O)/C=C1\CCCn2c1ncc(C(=O)OCC)c2=O | 3 | 4 | -5 | 7 | 17 | 42% | 77% (active) | 32
2 | Nc1c([N+](=O)[O-])cc2c3c(cccc13)CC2 | 4 | 14 | 2 | 13 | 25 | 29% | 27.9% | 29
3 | O=C1OC(/C=C/c2ccccc2)Sc2ccccc21 (stereo not given) | -3 | -3 | 10 | 0 | 10 | 8% | 29.8% | 24
4 | CCC1SC(=S)N(c2ccc(Cl)cc2)C1=O (stereo not given) | -3 | -5 | 1 | -6 | -9 | 43% | 26.7% | 16
5 | O=Cn1c2ccccc2c2ccccc21 | -51 | -30 | 57 | -33 | -23 | 90% (active) | 44.4% | 31
